Measured values from the supplement of paper PMC12669032.
Unmarked numbers belong to inactive results.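 Rule for the calls: active = AUC reduced over 20% with Padj below 0.05 in at least 2 of 3 replicates; inactive = otherwise.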

How the values were obtained:
Assay in all cases: growth AUC relative to DMSO control (median of replicates) (fraction); higher = more growth (less inhibition), active = hit call of the paper
Conditions in all cases: 20 µM; 24 h
[1] = system: Akkermansia muciniphila
How it was run: (§1)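 For each compound at 20 µM (1% DMSO), gut bacterial monocultures seeded at OD600 0.05 grew anaerobically in mGAM at 37 °C in round-bottom 96-well plates. Hourly OD600 readings over 24 h gave growth curves whose minimum OD was set to 0. Area under these curves was normalised to the plate median of solvent-only wells, or to row and column medians on the industrial chemical plate. Values are medians of three biological replicates grown on separate days.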

[2] = system: Bacteroides caccae
How it was run: as §1

[3] = system: Bacteroides clarus
How it was run: as §1

[4] = system: Bacteroides dorei
How it was run: as §1

[5] = system: Bacteroides stercoris
How it was run: as §1

[6] = system: Bacteroides thetaiotaomicron
How it was run: as §1

[7] = system: Bacteroides uniformis
How it was run: as §1

[8] = system: Bifidobacterium longum subsp. longum
How it was run: as §1

[9] = system: Clostridium difficile
How it was run: as §1

[10] = system: Collinsella aerofaciens
How it was run: as §1

[11] = system: Coprococcus comes
How it was run: as §1

[12] = system: Escherichia coli ED1a
How it was run: as §1

[13] = system: Escherichia coli IAI1
How it was run: as §1

[14] = system: Eubacterium rectale
How it was run: as §1

[15] = system: Fusobacterium nucleatum subsp. animalis
How it was run: as §1

[16] = system: Lactobacillus gasseri
How it was run: as §1

[17] = system: Lactobacillus paracasei
How it was run: as §1

[18] = system: Odoribacter splanchnicus
How it was run: as §1

[19] = system: Parabacteroides distasonis
How it was run: as §1

[20] = system: Parabacteroides merdae
How it was run: as §1

SMILES | growth AUC [1] | growth AUC [2] | growth AUC [3] | growth AUC [4] | growth AUC [5] | growth AUC [6] | growth AUC [7] | growth AUC [8] | growth AUC [9] | growth AUC [10] | growth AUC [11] | growth AUC [12] | growth AUC [13] | growth AUC [14] | growth AUC [15] | growth AUC [16] | growth AUC [17] | growth AUC [18] | growth AUC [19] | growth AUC [20]
CCNc1nc(N)nc(Cl)n1 | 0.954 | 1.01 | 1.02 | 1.01 | 1.12 | 1.03 | 1.02 | 1 | 1.03 | 0.996 | 0.995 | 1 | 1 | 1.02 | 1.04 | 0.933 | 0.891 | 1.02 | 1.02 | 1.02
CCNc1nc(NC(C)CC)nc(OC)n1 (stereo not given) | 1.08 | 1.02 | 1 | 1.02 | 1.29 | 0.977 | 0.979 | 0.986 | 1.03 | 1.13 | 1.02 | 0.992 | 0.994 | 0.961 | 1.05 | 1.11 | 1.12 | 1 | 0.996 | 1.02
CC(C)C1C2CCC1c1c(NC(=O)c3cn(C)nc3C(F)F)cccc12 (stereo not given) | 0.967 | 0.88 | 0.85 | 0.965 | 0.902 | 0.906 | 0.912 | 0.912 | 0.962 | 0.969 | 0.966 | 1 | 0.957 | 0.971 | 0.906 | 0.702 | 0.965 | 0.758 | 0.533 (active) | 0.862
CCN(CC)C(=O)SCc1ccccc1Cl | 0.931 | 1.02 | 0.985 | 1 | 1.01 | 0.983 | 0.957 | 0.965 | 0.996 | 1.01 | 1.01 | 1.04 | 1 | 0.939 | 0.964 | 1.1 | 0.994 | 1.12 | 0.92 | 0.95
CCSC(=O)N(CC(C)C)CC(C)C | 0.967 | 1.05 | 1 | 1.02 | 0.987 | 1.01 | 0.994 | 0.842 | 0.993 | 1.04 | 1.02 | 1.02 | 1.02 | 0.903 | 1.03 | 1.22 | 0.942 | 0.985 | 0.993 | 0.987
Cc1cccc(C)c1O | 1.02 | 1.04 | 0.987 | 1.01 | 1.03 | 1.02 | 1 | 0.946 | 1.03 | 1.02 | 1 | 1.04 | 1 | 0.923 | 0.993 | 1.06 | 0.978 | 0.943 | 0.995 | 0.995
COC(=O)Cc1cccc2ccccc12 | 1.01 | 1.01 | 0.989 | 0.965 | 1.07 | 0.995 | 1 | 1.02 | 1.01 | 0.96 | 0.997 | 0.969 | 0.968 | 1.07 | 0.996 | 0.924 | 0.974 | 1.08 | 0.986 | 0.995
C=O | 0.996 | 1.01 | 0.982 | 1.02 | 1.03 | 0.972 | 0.988 | 0.984 | 0.968 | 1.04 | 0.998 | 1.03 | 0.999 | 0.921 | 1 | 1.04 | 1.06 | 1.03 | 1.03 | 1.03
CN(C)C(=O)Nc1ccc(Oc2ccc(Cl)cc2)cc1 | 0.943 | 0.863 | 0.948 | 0.871 | 0.819 | 0.92 | 1.02 | 0.991 | 0.96 | 0.924 | 0.938 | 0.95 | 0.938 | 1.24 | 0.849 | 0.926 | 1.08 | 1.1 | 0.937 | 0.918
c1ccc2[nH]c(-c3cscn3)nc2c1 | 0.73 | 0.997 | 1.01 | 0.973 | 0.947 | 0.974 | 1.02 | 0.976 | 0.985 | 0.985 | 0.96 | 1.01 | 0.989 | 0.878 | 0.97 | 1 | 0.991 | 0.962 | 0.974 | 0.972
COC(=O)CSc1cc(N=c2sc(=O)n3n2CCCC3)c(F)cc1Cl | 1.11 | 1 | 0.999 | 0.945 | 1.04 | 0.94 | 0.988 | 0.985 | 0.982 | 1.01 | 0.999 | 1.02 | 0.963 | 1.12 | 1.03 | 0.862 | 0.974 | 1.01 | 0.796 | 0.967
O.O.O=[N+]([O-])c1ccc([O-])cc1.[Na+] | 1.02 | 0.999 | 1 | 0.988 | 1.09 | 1.02 | 0.989 | 1.08 | 1.04 | 1.02 | 1.09 | 1.05 | 1.01 | 0.918 | 0.968 | 1.01 | 1.04 | 0.85 | 0.971 | 0.994
CCc1cccc(C)c1N(C(=O)C(=O)O)[C@@H](C)C(=O)O | 1.17 | 0.993 | 1.02 | 0.963 | 1.06 | 0.999 | 0.999 | 0.908 | 0.903 | 0.986 | 1.02 | 1.01 | 0.988 | 1.12 | 1.03 | 0.853 | 1.01 | 0.95 | 0.809 | 1.03
N[C@@H](Cc1cc(I)c(Oc2cc(I)c(O)c(I)c2)c(I)c1)C(=O)O | 1.1 | 0.944 | 0.96 | 1.04 | 0.838 | 0.908 | 1.01 | 0.93 | 0.945 | 0.923 | 0.906 | 0.959 | 0.941 | 1.04 | 0.838 | 0.87 | 0.886 | 0.957 | 0.921 | 0.949
CC(C)(SC(=O)N1CCCCC1)c1ccccc1 | 0.978 | 0.973 | 0.982 | 1.01 | 0.945 | 0.927 | 0.965 | 1.01 | 0.99 | 1 | 0.998 | 1.01 | 1.01 | 1.02 | 1.07 | 1.01 | 1.02 | 1 | 0.778 (active) | 0.965
CCc1ccc(O)cc1 | 0.993 | 0.884 | 1.01 | 0.95 | 1.24 | 0.989 | 1.01 | 1.01 | 0.957 | 0.919 | 0.934 | 1.02 | 0.997 | 0.988 | 1.13 | 0.963 | 0.84 | 0.979 | 1.02 | 0.968
